In PubChem BioAssay (NCATS):
Results filed as inconclusive are left out. Active and inactive are the calls of the source. Unless noted, calls come from the whole dose curve; as a rule, active = well fitted inhibition curve with a large enough effect; inconclusive = small, poorly fitted or top-dose-only effect; inactive = flat fitted curve, though single readings scatter.

Key:
[1] = qHTS drug screen for cell cycle checkpoint inhibitors in PARPi-resistant BRCA-mutant ovarian cancer cell lines. (AID 1963452; calls by dose curve; note: potency is the fitted concentration of half-maximal effect); details: PEO1/OlaR viability, CellTiter-Glo luminescence, 96 h; for Z-AUC: stronger effect = lower value
Outline: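 PEO1, PEO4 and PEO1/OlaR ovarian cancer cells, 600 per well, exposed 96 h at 37C to a dilution series. Viability read by CellTiter-Glo luminescence, normalized to DMSO and empty wells; activity summarized as Z-AUC.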

[2] = qHTS profiling for inhibitors of Plasmodium falciparum proliferation (AID 504749); note: nearly all actives have a fitted effect of over 60% in size; note: potency is the fitted concentration of half-maximal effect;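 for activity, negative = inhibition: 0% = DMSO vehicle and full inhibition = artemisinin control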; details: P. falciparum in erythrocytes, SYBR Green DNA, 72 h
Outline: (§1)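 P. falciparum-infected erythrocytes (0.3% parasitemia, 2.5% hematocrit) incubated with compound 72 h at 37 C, 5% CO2. Parasite DNA detected by SYBR Green after lysis, overnight at room temperature; normalised to 0.29 uM artemisinin and DMSO.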

7G8 = assay: as above; details: P. falciparum in erythrocytes, SYBR Green DNA, 72 h; series mostly up to 28.7 µM
Outline: as §1

AA1029 = assay: as above; details: P. falciparum in erythrocytes, SYBR Green DNA, 72 h; series mostly up to 28.7 µM
Outline: as §1

3D7 = assay: as above; details: P. falciparum in erythrocytes, SYBR Green DNA, 72 h; series mostly up to 28.7 µM
Outline: as §1

[3] = qHTS for identification of novel therapeutic agents for treatment of microphthalmiaassociated transcription factor (MiT) renal cell carcinoma (RCC) (AID 1963991); details: CellTiter-Glo, 48 h, stronger effect = lower value
Outline: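 Curves over 11 concentrations were fitted to CellTiter-Glo luminescence, scaled between empty wells (0%) and DMSO (100%) viability. Cells were UOK109, UOK124 and UOK145 TFE3-fusion RCC lines at 500/well, exposed 48 hours at 37 C.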

[4] = measured here: PEO1 parental Z-AUC
[5] = at 12.8 µM (top of the series), parasite line A
[6] = at 12.8 µM (top of the series), parasite line B
[7] = at 28.7 µM (top of the series), parasite line A
[8] = at 28.7 µM (top of the series), parasite line B

CCOC(=O)c1ccc(OC(=O)CCCCCN=C(N)N)cc1
Z-AUC [1]: 1.08 (inactive)
Z-AUC [1, 4]: 1.13
Z-AUC ([1]; measured here: PEO4 Z-AUC): 0.861
activity, negative = inhibition [2, 5]: -3.04% (inactive)
activity, negative = inhibition [2, 6]: 4.29% (inactive)
Potency (7G8): 3550 nM (active)
Potency (AA1029): inactive

CCCCOc1ccc(CC(=O)NO)cc1
Z-AUC [1]: -0.866 (inactive)
Z-AUC [1, 4]: -0.714
Z-AUC ([1]; measured here: PEO4 Z-AUC): -0.748
Potency ([2]; parasite line A): 1120 nM (active)
Potency (3D7): 562 nM (active)
Potency (7G8): 1780 nM (active)

COc1cc([C@@H]2c3cc4c(cc3[C@H](O)[C@H]3COC(=O)[C@H]23)OCO4)cc(OC)c1OC
Potency [1]: 17.4 nM (active)
Z-AUC [1, 4]: -1.81
Z-AUC ([1]; measured here: PEO4 Z-AUC): -1.94
Potency ([2]; parasite line A): 8910 nM (active)
Potency ([2]; parasite line B): 8910 nM (active)
Potency (3D7): 2240 nM (active)
Potency (7G8): 316 nM (active)
Potency (AA1029): 11200 nM (active)

CC1=C(C(=O)O)N2C(=O)[C@@H](NC(=O)C(N)c3ccccc3)[C@H]2SC1 (some centres undefined)
z-score ([3]; TFE3-RCC UOK109 viability, measured here: UOK109 Z-AUC): 1.68
z-score ([3]; TFE3-RCC viability, measured here: UOK124 Z-AUC): 0.228
z-score ([3]; TFE3-RCC viability, measured here: UOK145 Z-AUC): 0.731

CC(C)OC(=O)C(C(=O)OC(C)C)=C1SC=CS1
Z-AUC [1]: 1.21 (inactive)
Z-AUC [1, 4]: 0.837
Z-AUC ([1]; measured here: PEO4 Z-AUC): 1.06
activity, negative = inhibition [2, 7]: 2.72% (inactive)
activity, negative = inhibition [2, 8]: 16.3% (inactive)
Potency (3D7): inactive
Potency (7G8): inactive
Potency (AA1029): inactive

CC(C)(Sc1cc(C(C)(C)C)c(O)c(C(C)(C)C)c1)Sc1cc(C(C)(C)C)c(O)c(C(C)(C)C)c1
Z-AUC [1]: 0.926 (inactive)
Z-AUC [1, 4]: 1.36
Z-AUC ([1]; measured here: PEO4 Z-AUC): 1.09
activity, negative = inhibition [2, 5]: 6.04% (inactive)
activity, negative = inhibition [2, 6]: 8.09% (inactive)
Potency (3D7): 3550 nM (active)
Potency (AA1029): inactive

CCc1cc(C(N)=S)ccn1
Z-AUC [1]: 0.368 (inactive)
Z-AUC [1, 4]: -0.0543
Z-AUC ([1]; measured here: PEO4 Z-AUC): -0.17
activity, negative = inhibition [2, 7]: -0.167% (inactive)
activity, negative = inhibition [2, 8]: 3.61% (inactive)
Potency (3D7): inactive
Potency (7G8): inactive
Potency (AA1029): inactive

CNC(=O)c1cc(Oc2ccc(NC(=O)Nc3ccc(Cl)c(C(F)(F)F)c3)cc2)ccn1
Z-AUC [1]: 0.739 (inactive)
Z-AUC [1, 4]: 0.309
Z-AUC ([1]; measured here: PEO4 Z-AUC): 0.253
Potency (7G8): 1000 nM (active)

Cc1cccc(N(C)C(=S)Oc2ccc3ccccc3c2)c1
Z-AUC [1]: 0.688 (inactive)
Z-AUC [1, 4]: 0.339
Z-AUC ([1]; measured here: PEO4 Z-AUC): 0.795
activity, negative = inhibition [2, 5]: -2.31% (inactive)
activity, negative = inhibition [2, 6]: 0.272% (inactive)
Potency (3D7): inactive
Potency (7G8): inactive
Potency (AA1029): inactive

CC(=O)Oc1ccccc1C(=O)Nc1ncc([N+](=O)[O-])s1
Z-AUC [1]: 0.99 (inactive)
Z-AUC [1, 4]: 0.864
Z-AUC ([1]; measured here: PEO4 Z-AUC): 0.834
activity, negative = inhibition [2, 7]: 1.42% (inactive)
activity, negative = inhibition [2, 8]: 8% (inactive)
Potency (7G8): 10000 nM (active)
Potency (AA1029): inactive

Oc1c(Cl)cc(Cl)c2cccnc12
Z-AUC [1]: 0.201 (inactive)
Z-AUC [1, 4]: -0.0999
Z-AUC ([1]; measured here: PEO4 Z-AUC): -0.27
Potency ([2]; parasite line B): 10000 nM (active)
Potency (7G8): 6310 nM (active)

CN(C)c1ccc(C(=C2C=CC(=[N+](C)C)C=C2)c2ccc(N(C)C)cc2)cc1
Z-AUC [1]: -1.19 (inactive)
Z-AUC [1, 4]: -1.68
Z-AUC ([1]; measured here: PEO4 Z-AUC): -1.8
Potency ([2]; parasite line A): 224 nM (active)
Potency ([2]; parasite line B): 282 nM (active)
Potency (3D7): 282 nM (active)
Potency (7G8): 251 nM (active)
Potency (AA1029): 355 nM (active)
